Measurements taken from PubChem BioAssay (Tox21).
The source made the active and inactive calls. The call rests on the fitted dose curve; in most records, active means well fitted curve in the direction sought with a large enough effect in the repeat runs; inconclusive means weak or mixed curves; inactive means flat fitted curve, though single readings scatter.

Assay: qHTS assay to test for compound auto fluorescence at 535 nm (green) in HEK293 cells (AID 720680)
Conditions: green autofluorescence 485/535 nm; series mostly up to 46 µM; fluorescence, % of fluorescein: at the top concentration
On the % scale 0 is the no-effect control and ±100 the full control effect.

| SMILES | fluorescence, % of fluorescein | outcome |
| --- | --- | --- |
| C[N+](C)(C)CCCCCC[N+](C)(C)C | 0.015% (inactive) |  |
| NS(=O)(=O)c1cc2c(cc1Cl)NC(C1CC3C=CC1C3)NS2(=O)=O (centres undefined) | 0.0278% (inactive) |  |
| OCCOc1ccc(OCCO)cc1 | 0.0662% [at 95.7 µM] (inactive) |  |
| COC(C)(C)CCCC(C)CC=O (centres undefined) | 0.0084% [at 91.3 µM] (inactive) |  |
| CCOC(=O)CCC(C)=O | 0.0076% [at 91.3 µM] (inactive) |  |
| NC(=O)COCCN1CCN(C(c2ccccc2)c2ccc(Cl)cc2)CC1 (centres undefined) | 0.0171% (inactive) |  |
| C=CCCCCCCCCC=O | 0.0372% [at 91.3 µM] (inactive) |  |
| NS(=O)(=O)c1ccc(C(=O)O)cc1 | 0.157% (inactive) |  |
| CC[N+](C)(C)c1cccc(O)c1 | 0.0622% [at 18.6 µM] (inactive) |  |
| O=C(O)CCCc1ccccc1 | 0.0261% (inactive) |  |
| CC(=O)c1ccccc1O | -0.0442% [at 91.3 µM] (inactive) |  |
| Cc1cccn2c(=O)c(-c3nnn[nH]3)cnc12 | 0.0419% (inactive) |  |
| c1ccc([C@H]2CN3CCSC3=N2)cc1 | 0.0739% (inactive) |  |
| CC(C[N+](C)(C)C)OC(N)=O (centres undefined) | -0.0077% (inactive) |  |
| CCCCCCCCS(=O)(=O)Cl | -0.0016% [at 91.3 µM] (inactive) |  |
| CC(=O)OCC(=O)[C@@]1(O)CCC2C3CCC4=CC(=O)CC[C@]4(C)C3[C@@H](O)C[C@@]21C (some centres undefined) | -0.0188% (inactive) |  |
| O=C1CCCC(=O)C1 | 0.0194% [at 91.3 µM] (inactive) |  |
| CCOC(=O)c1ccc(C)cc1 | 0.0545% [at 91.3 µM] (inactive) |  |
| O=C(CCCN1CCN(c2ccccn2)CC1)c1ccc(F)cc1 | 0.0246% (inactive) |  |

| SMILES | fluorescence, % of fluorescein | outcome |
| --- | --- | --- |
| CC1(C)C(O)C(C)(C)C1O (centres undefined) | 0.115% [at 91.3 µM] (inactive) |  |
| CC/C=C\CC/C=C/C(OCC)OCC | -0.015% [at 91.3 µM] (inactive) |  |
| COc1c(N2C[C@@H]3CCCN[C@@H]3C2)c(F)cc2c(=O)c(C(=O)O)cn(C3CC3)c12 |  | inactive |
| COC(=O)[C@@H](N)Cc1ccc(O)c(O)c1 | -0.389% (inactive) |  |
| CCN1CCC[C@H]1CNC(=O)c1c(O)c(Cl)cc(Cl)c1OC | -0.074% (inactive) |  |
| OC(CCN1CCCCC1)(c1ccccc1)C1CC2C=CC1C2 (centres undefined) |  | inactive |
| C1CN(CCOCCN2CCOCC2)CCO1 | 0.0577% [at 91.3 µM] (inactive) |  |
| COc1nc(N)nc2c1ncn2[C@@H]1O[C@H](CO)[C@@H](O)[C@@H]1O | 0.0613% (inactive) |  |
| C=C[Si](OC(=C)C)(OC(=C)C)OC(=C)C | 0.0266% [at 91.3 µM] (inactive) |  |
| CCOC(C)(C)C | -0.105% [at 95.7 µM] (inactive) |  |
| C=CCS(=O)(=O)O | 0.0593% [at 91.3 µM] (inactive) |  |
| Oc1ccc(C2CNCCc3c2cc(O)c(O)c3Cl)cc1 (centres undefined) | 0.11% (inactive) |  |
| O=C(O)COc1nn(Cc2ccccc2)c2ccccc12 | 0.0658% (inactive) |  |
| CC(C)NCC(O)c1ccc(NS(C)(=O)=O)cc1 (centres undefined) |  | inactive |
| CO[Si](CCCOCC1CO1)(OC)OC (centres undefined) |  | inactive |
| CCSC(=O)N(CC(C)C)CC(C)C | 0.128% [at 91.3 µM] (inactive) |  |
| NC(=O)c1ccc([N+](=O)[O-])cc1 | 0.0157% [at 91.3 µM] (inactive) |  |
| CCCN1CCCC[C@H]1C(=O)Nc1c(C)cccc1C | 0.0195% (inactive) |  |

Assay: qHTS assay to test for compound auto fluorescence at 460 nm (blue) in HEK293 cell free culture (AID 720681)
Conditions: cell-free medium, autofluorescence 405/460 nm (blue); series mostly up to 46 µM; fluorescence, % of fluorescent control: at the top concentration
Method in brief: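 Compounds were added to cell-free DMEM with 10% FBS and fluorescence read directly. The blue channel used 405 nm excitation and 460 nm emission, with triamterene as the reference fluorophore.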

| SMILES | fluorescence, % of fluorescent control | outcome |
| --- | --- | --- |
| C[N+](C)(C)CCCCCC[N+](C)(C)C | -0.0055% (inactive) |  |
| NS(=O)(=O)c1cc2c(cc1Cl)NC(C1CC3C=CC1C3)NS2(=O)=O (centres undefined) | -0.144% (inactive) |  |
| COC(C)(C)CCCC(C)CC=O (centres undefined) | 0.0002% [at 91.3 µM] (inactive) |  |
| CCOC(=O)CCC(C)=O | 0.12% [at 91.3 µM] (inactive) |  |
| NC(=O)COCCN1CCN(C(c2ccccc2)c2ccc(Cl)cc2)CC1 (centres undefined) | -0.156% (inactive) |  |
| C=CCCCCCCCCC=O | -0.105% [at 91.3 µM] (inactive) |  |
| NS(=O)(=O)c1ccc(C(=O)O)cc1 | 0.09% (inactive) |  |
| CC[N+](C)(C)c1cccc(O)c1 | 0.0126% [at 18.6 µM] (inactive) |  |
| O=C(O)CCCc1ccccc1 | -0.071% (inactive) |  |
| Cc1cccn2c(=O)c(-c3nnn[nH]3)cnc12 | 2.27% (inactive) |  |
| c1ccc([C@H]2CN3CCSC3=N2)cc1 | 0.0354% (inactive) |  |
| CC(C[N+](C)(C)C)OC(N)=O (centres undefined) | 0.0868% (inactive) |  |
| CCCCCCCCS(=O)(=O)Cl | -0.0316% [at 91.3 µM] (inactive) |  |
| O=[N+]([O-])c1ccc(F)cc1F | -0.0472% [at 91.3 µM] (inactive) |  |
| CC(=O)OCC(=O)[C@@]1(O)CCC2C3CCC4=CC(=O)CC[C@]4(C)C3[C@@H](O)C[C@@]21C (some centres undefined) | -0.0406% (inactive) |  |
| COC(=O)c1c(Cl)c(Cl)c(C(=O)OC)c(Cl)c1Cl |  | inactive |
| O=C1CCCC(=O)C1 | 1.61% [at 91.3 µM] (inactive) |  |
| O=C(CCCN1CCN(c2ccccn2)CC1)c1ccc(F)cc1 | 0.0643% (inactive) |  |

| SMILES | fluorescence, % of fluorescent control | outcome |
| --- | --- | --- |
| CC1(C)C(O)C(C)(C)C1O (centres undefined) | -0.0124% [at 91.3 µM] (inactive) |  |
| CC/C=C\CC/C=C/C(OCC)OCC | 0.227% [at 91.3 µM] (inactive) |  |
| COc1c(N2C[C@@H]3CCCN[C@@H]3C2)c(F)cc2c(=O)c(C(=O)O)cn(C3CC3)c12 |  | inactive |
| COC(=O)[C@@H](N)Cc1ccc(O)c(O)c1 | 2.31% (inactive) |  |
| CCN1CCC[C@H]1CNC(=O)c1c(O)c(Cl)cc(Cl)c1OC | -0.0058% (inactive) |  |
| OC(CCN1CCCCC1)(c1ccccc1)C1CC2C=CC1C2 (centres undefined) |  | inactive |
| C1CN(CCOCCN2CCOCC2)CCO1 | 0.0651% [at 91.3 µM] (inactive) |  |
| COc1nc(N)nc2c1ncn2[C@@H]1O[C@H](CO)[C@@H](O)[C@@H]1O | -0.0844% (inactive) |  |
| C=C[Si](OC(=C)C)(OC(=C)C)OC(=C)C | 0.0137% [at 91.3 µM] (inactive) |  |
| CCOC(C)(C)C | -0.04% [at 95.7 µM] (inactive) |  |
| C=CCS(=O)(=O)O | -0.125% [at 91.3 µM] (inactive) |  |
| CC(C)CNCC(C)C | 0.0313% [at 91.3 µM] (inactive) |  |
| Oc1ccc(C2CNCCc3c2cc(O)c(O)c3Cl)cc1 (centres undefined) | 0.324% (inactive) |  |
| O=C(O)COc1nn(Cc2ccccc2)c2ccccc12 | -0.119% (inactive) |  |
| CO[Si](CCCOCC1CO1)(OC)OC (centres undefined) |  | inactive |
| CCSC(=O)N(CC(C)C)CC(C)C | -0.154% [at 91.3 µM] (inactive) |  |
| NC(=O)c1ccc([N+](=O)[O-])cc1 | -0.15% [at 91.3 µM] (inactive) |  |

Assay: qHTS assay to test for compound auto fluorescence at 535 nm (green) in HEK293 cell free culture (AID 720682)
Conditions: cell-free medium, green autofluorescence 485/535 nm, hits give high values; series mostly up to 46 µM; activity change: at the top concentration
Method in brief: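 Fluorescein serves as the green reference fluorophore; each compound's intrinsic emission at 535 nm (excitation 485 nm) is reported as an equivalent amount of that dye, measured in serum-containing DMEM without cells.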

| SMILES | activity change | outcome |
| --- | --- | --- |
| NS(=O)(=O)c1cc2c(cc1Cl)NC(C1CC3C=CC1C3)NS2(=O)=O (centres undefined) | 0.0726% (inactive) |  |
| OCCOc1ccc(OCCO)cc1 | 0.0247% [at 95.7 µM] (inactive) |  |
| COC(C)(C)CCCC(C)CC=O (centres undefined) | 0.0199% [at 91.3 µM] (inactive) |  |
| CCOC(=O)CCC(C)=O | -0.0364% [at 91.3 µM] (inactive) |  |
| NC(=O)COCCN1CCN(C(c2ccccc2)c2ccc(Cl)cc2)CC1 (centres undefined) | -0.0268% (inactive) |  |
| C=CCCCCCCCCC=O | 0.103% [at 91.3 µM] (inactive) |  |
| CC(=O)c1ccccc1O | 0.0513% [at 91.3 µM] (inactive) |  |
| Cc1cccn2c(=O)c(-c3nnn[nH]3)cnc12 | -0.0445% (inactive) |  |
| c1ccc([C@H]2CN3CCSC3=N2)cc1 | -0.005% (inactive) |  |
| CC(C[N+](C)(C)C)OC(N)=O (centres undefined) | -0.0031% (inactive) |  |
| CCCCCCCCS(=O)(=O)Cl | -0.0184% [at 91.3 µM] (inactive) |  |
| COC(=O)c1c(Cl)c(Cl)c(C(=O)OC)c(Cl)c1Cl |  | inactive |
| O=C1CCCC(=O)C1 | 0.0469% [at 91.3 µM] (inactive) |  |
| CCOC(=O)c1ccc(C)cc1 | 0.0058% [at 91.3 µM] (inactive) |  |
| O=C(CCCN1CCN(c2ccccn2)CC1)c1ccc(F)cc1 | -0.0123% (inactive) |  |
| CC1(C)C(O)C(C)(C)C1O (centres undefined) | -0.0008% [at 91.3 µM] (inactive) |  |

| SMILES | activity change | outcome |
| --- | --- | --- |
| CC/C=C\CC/C=C/C(OCC)OCC | 0.0677% [at 91.3 µM] (inactive) |  |
| COc1c(N2C[C@@H]3CCCN[C@@H]3C2)c(F)cc2c(=O)c(C(=O)O)cn(C3CC3)c12 |  | inactive |
| COC(=O)[C@@H](N)Cc1ccc(O)c(O)c1 | -0.114% (inactive) |  |
| CCN1CCC[C@H]1CNC(=O)c1c(O)c(Cl)cc(Cl)c1OC | 0.0246% (inactive) |  |
| OC(CCN1CCCCC1)(c1ccccc1)C1CC2C=CC1C2 (centres undefined) |  | inactive |
| C1CN(CCOCCN2CCOCC2)CCO1 | 0.11% [at 91.3 µM] (inactive) |  |
| COc1nc(N)nc2c1ncn2[C@@H]1O[C@H](CO)[C@@H](O)[C@@H]1O | -0.0202% (inactive) |  |
| C=C[Si](OC(=C)C)(OC(=C)C)OC(=C)C | 0.119% [at 91.3 µM] (inactive) |  |
| CCOC(C)(C)C | -0.092% [at 95.7 µM] (inactive) |  |
| C=CCS(=O)(=O)O | 0.0544% [at 91.3 µM] (inactive) |  |
| O=C(O)COc1nn(Cc2ccccc2)c2ccccc12 | -0.0276% (inactive) |  |
| CC(C)NCC(O)c1ccc(NS(C)(=O)=O)cc1 (centres undefined) |  | inactive |
| CO[Si](CCCOCC1CO1)(OC)OC (centres undefined) |  | inactive |
| CCSC(=O)N(CC(C)C)CC(C)C | 0.0671% [at 91.3 µM] (inactive) |  |
| NC(=O)c1ccc([N+](=O)[O-])cc1 | -0.036% [at 91.3 µM] (inactive) |  |
| CCCN1CCCC[C@H]1C(=O)Nc1c(C)cccc1C | -0.0239% (inactive) |  |
